{"source": "PubChem BioAssay AID1851", "about": "(National Center for Advancing Translational Sciences (NCATS), 2009)", "note": "The campaign covered roughly 16,000 compounds. About 5,700 (36%) were called active. Roughly 24% stayed inconclusive and do not appear here. This is one part of the list. Values without a mark were called inactive. Calls come from the whole dose curve; as a rule, active = well fitted curve in the direction sought with a large enough effect; inconclusive = small, poorly fitted or top-dose-only effect, or effect the other way; inactive = no such curve, though single readings can be large or run the other way. % is set by controls: 0 for no effect and ±100 for the full control effect.", "data": [{"biological_target": "Cytochrome P450 1A2 (Homo sapiens) (UniProt P05177)", "sequence (P05177 whole entry, looked up)": "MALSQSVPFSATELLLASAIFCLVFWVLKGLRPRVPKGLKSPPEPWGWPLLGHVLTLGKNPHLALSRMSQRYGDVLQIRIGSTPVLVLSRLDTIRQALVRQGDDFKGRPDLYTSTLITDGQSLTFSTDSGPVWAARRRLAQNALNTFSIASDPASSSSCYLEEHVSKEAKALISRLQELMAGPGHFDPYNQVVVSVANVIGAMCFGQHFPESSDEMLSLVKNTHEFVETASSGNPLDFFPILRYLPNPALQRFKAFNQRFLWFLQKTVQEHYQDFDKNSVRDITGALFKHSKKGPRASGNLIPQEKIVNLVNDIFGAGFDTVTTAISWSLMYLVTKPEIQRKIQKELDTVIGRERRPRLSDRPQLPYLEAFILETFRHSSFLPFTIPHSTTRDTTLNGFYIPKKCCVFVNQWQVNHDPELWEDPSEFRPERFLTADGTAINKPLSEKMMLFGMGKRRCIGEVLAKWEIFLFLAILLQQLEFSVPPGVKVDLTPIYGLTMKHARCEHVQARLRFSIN", "experiment": "Cytochrome panel assay with activity outcomes", "details": "recombinant CYP, pro-luciferin dealkylation, luminescence, p450-cyp1a2; series mostly up to 57.1 µM; activity, negative = inhibition: at the top concentration", "values": [{"smiles": "Cc1cccc2c1OCC/C2=N\\NC(=O)COc1ccccc1", "AC50": "2.51 µM (active)"}, {"smiles": "Oc1ccc(-c2[nH]ncc2-c2ccc(Cl)cc2)c(O)c1", "AC50": "1.58 µM (active)"}, {"smiles": "CCn1c(CCCc2nc3c([nH]2)c(=O)n(C)c(=O)n3C)nc2c1c(=O)n(C)c(=O)n2C", "activity, negative = inhibition": "-16.7% [at 2.29 µM]"}, {"smiles": "c1cc(CSSCc2ccncc2)ccn1", "AC50": "2 µM (active)"}, {"smiles": "O=C(CSc1nnc(CNc2ccccc2)o1)N1CCCc2ccccc21", "AC50": "12.6 µM (active)"}, {"smiles": "CCn1nc(C(=O)Nc2ccccc2C)c(Cl)c1Cl", "AC50": "1.26 µM (active)"}, {"smiles": "Cc1ccsc1/C=N/Nc1nc(Cl)c(Cl)cc1Cl", "AC50": "2 µM (active)"}, {"smiles": "Cc1cc(C)nc(NC(=O)c2cccc([N+](=O)[O-])c2C)n1", "activity, negative = inhibition": "-3.25%"}, {"smiles": "Cc1nn(Cc2c(F)c(F)c(F)c(F)c2F)c(C)c1NC(=O)c1c(-c2ccccc2)nn(-c2ccccc2)c1C", "activity, negative = inhibition": "2.23%"}, {"smiles": "C[N+]1(CCC(=O)c2ccco2)CC2CCC(CC2)C1", "note": "(configuration not stated)", "activity, negative = inhibition": "-10.2% [at 11.4 µM]"}, {"smiles": "COc1ccc(S(=O)(=O)N2CC3CCCN3c3ccc(C(F)(F)F)cc32)cc1", "note": "(configuration not stated)", "AC50": "12.6 µM (active)"}, {"smiles": "CCCCNC(=S)NNC(=O)c1csc2c1CCC(C)C2", "note": "(configuration not stated)", "AC50": "14.1 µM (active)"}, {"smiles": "O=C1C2Sc3[nH]c(=O)sc3C(c3ccccc3)C2C(=O)N1c1ccc(Cl)cc1", "note": "(configuration not stated)", "activity, negative = inhibition": "-26.8%"}, {"smiles": "O=C(Nc1ccccc1)N1CCC2(CC1)CCN(C(=O)c1csnn1)CC2", "activity, negative = inhibition": "-12.3%"}, {"smiles": "N#Cc1cccc(-c2cc(NCc3cccnc3)ncn2)c1", "AC50": "0.0398 µM (active)"}, {"smiles": "O=C(Nc1ccc2c(c1)Cc1ccccc1-2)[C@@H]1[C@H](C(=O)O)[C@]2(Cl)C(Cl)=C(Cl)[C@@]1(Cl)C2(Cl)Cl", "AC50": "3.16 µM (active)"}, {"smiles": "CCOc1cccc(/C(O)=C2/C(=O)C(=O)N(Cc3ccco3)C2c2ccncc2)c1", "note": "(configuration not stated)", "AC50": "25.1 µM (active)"}, {"smiles": "Cc1ccc(SCC(=O)NNC(=O)C2CCCCC2)cc1", "activity, negative = inhibition": "-15.2%"}, {"smiles": "COc1ccccc1C(=O)NC(=S)N1CCCc2ccccc21", "AC50": "2.24 µM (active)"}, {"smiles": "NC(=O)CN1CCOCCOCCOCCOCCOCC1", "activity, negative = inhibition": "-6.19%"}, {"smiles": "CC(=O)OCc1c(C(F)(F)F)nn(C)c1Sc1ccccc1", "AC50": "15.8 µM (active)"}, {"smiles": "Cc1ccc(S(=O)(=O)N=Nc2c(O)[nH]c3cc(O)c(C(=O)O)cc23)cc1", "activity, negative = inhibition": "-15.8% [at 2.29 µM]"}, {"smiles": "Cc1cccc(C(=O)Nc2nnc(-c3ccc(C(C)(C)C)cc3)s2)c1", "activity, negative = inhibition": "-14.1%"}, {"smiles": "Cc1cnc(C(=O)OCC(=O)NC(C)C)cn1", "activity, negative = inhibition": "-22.1%"}, {"smiles": "O=C(Nc1cccc(F)c1)N1CCCC2(CCNCC2)C1", "activity, negative = inhibition": "-9.33%"}, {"smiles": "CN(CCCNC(=O)c1ccc(/C=N/O)nc1)CCCN(C)Cc1ccccc1", "activity, negative = inhibition": "2.39%"}, {"smiles": "COC(=O)C1=C(NC(=O)c2cccs2)CCS1", "AC50": "2.51 µM (active)"}, {"smiles": "Cn1c(N)c(N=Nc2ccc(S(N)(=O)=O)cc2)c(=O)n(C)c1=O", "activity, negative = inhibition": "-12.8% [at 2.29 µM]"}, {"smiles": "CO[C@@H]1COC(=O)C/C=C\\[C@H](C)[C@H](OC)COC(=O)[C@H]2CCCN2C(=O)C/C=C\\[C@H]1C", "activity, negative = inhibition": "1.02% [at 11.4 µM]"}, {"smiles": "O=C(Nc1cc(Sc2ccccn2)cc([N+](=O)[O-])c1)c1ccc([N+](=O)[O-])cc1", "AC50": "3.16 µM (active)"}, {"smiles": "S=C(CSc1ccccc1)Nc1cccc2ccccc12", "AC50": "1.26 µM (active)"}, {"smiles": "COc1cccc(/C=N/NC(=O)c2c(-c3ccccc3)noc2C)c1", "activity, negative = inhibition": "-18.4%"}, {"smiles": "NS(=O)(=O)c1ccc(NCc2cnc3ccccc3n2)cc1", "activity, negative = inhibition": "-18.2% [at 2.29 µM]"}, {"smiles": "COC(=O)c1nn(-c2ccccc2)c(-c2ccccc2)c1C(=O)c1ccccc1", "activity, negative = inhibition": "-20.1%"}, {"smiles": "COC(=O)C1=C(CSc2nncn2C)NC(=O)NC1c1ccc(F)cc1", "note": "(configuration not stated)", "activity, negative = inhibition": "-36.1%"}, {"smiles": "Clc1ccc(-c2noc(CN3CCCCC3)n2)cc1", "AC50": "0.631 µM (active)"}, {"smiles": "CO[C@@H]1COC(=O)[C@H]2CCCN2C(=O)C/C=C\\[C@@H](C)[C@H](OC)COC(=O)[C@H]2CCCN2C(=O)C/C=C\\[C@H]1C", "activity, negative = inhibition": "-18.1% [at 11.4 µM]"}, {"smiles": "CCc1ccc(C(=O)COC(=O)C(Cc2ccccc2)NC(=O)C2CCC(C)CC2)cc1", "note": "(configuration not stated)", "activity, negative = inhibition": "-7.88%"}, {"smiles": "Cc1c(C(=O)Nc2ccc(OCc3ccccc3)cc2)cccc1[N+](=O)[O-]", "activity, negative = inhibition": "-26.7%"}, {"smiles": "C/C=C\\C1=C(CO)[C@H](O)[C@H]2O[C@H]2[C@H]1O", "activity, negative = inhibition": "-3.7% [at 11.4 µM]"}, {"smiles": "O=C(Cc1csc(Nc2nc(=S)[nH]c3ccccc23)n1)NCc1cccc(Cl)c1", "AC50": "4.47 µM (active)"}, {"smiles": "Clc1ccc(COc2ccccn2)cc1Cl", "activity, negative = inhibition": "-26.5%"}, {"smiles": "CN(C)C(=O)c1ccc(-c2nc(NCc3cccs3)c3ccccc3n2)cc1", "AC50": "12.6 µM (active)"}, {"smiles": "Cc1ccc(C)c(NC(=O)NCc2ccc(Cl)cc2)c1", "AC50": "0.794 µM (active)"}, {"smiles": "CCCC(=O)N1CCN(c2ccc(NC(=O)c3ccc(OCC)c([N+](=O)[O-])c3)cc2)CC1", "activity, negative = inhibition": "-8.1%"}, {"smiles": "Clc1ccccc1-c1nccc(NCCN2CCOCC2)n1", "AC50": "2 µM (active)"}, {"smiles": "N#Cc1c(NC(=O)C(F)(F)F)sc2c3c(=O)c4ccccc4c(=O)c=3oc3ccccc3c12", "AC50": "1 µM (active)"}]}]}
